The source of these data is ChEMBL document CHEMBL4513141, “CO-ADD screening of NIH (USA) - Clinical Collection” (2021).

In one experiment the test system is Klebsiella pneumoniae. The conditions noted are these: Concentration 20 uM; ASSAY_TEST Inhibition of Bacterial Growth; detection method Absorption (OD600); MEDIA CAMHB; plate type 384well; NBS; CORNING #3640; time 18 hr.
Another experiment deals with Candida albicans. The conditions noted are these: 20 µM.
The test system of another experiment is Cryptococcus neoformans. The conditions noted are these: Concentration 20 uM; ASSAY_TEST Inhibition of Fungal Growth; detection method Resazurin; Absorption (OD600-OD570); plate type 384well; NBS; CORNING #3640. On the technique in general: The colour change of resazurin is a common sign of viable cells or microbes.

Results with a measured potency or affinity are listed apart.

For `CCC(=O)[N-]S(=O)(=O)c1ccc(-c2c(-c3ccccc3)noc2C)cc1.[Na+]` [PARECOXIB SODIUM], the Inhibition (in general, the drop in the measured response relative to a control, in per cent) with Klebsiella pneumoniae is 7.5%; in the experiment with Candida albicans, 3.16%; in the experiment on Cryptococcus neoformans it was -0.82%.

Regarding `O=C([O-])Cc1ccccc1Nc1c(Cl)cccc1Cl.[Na+]` [DICLOFENAC SODIUM], the values for the Inhibition in the experiment on Candida albicans and with Cryptococcus neoformans were 5.99% and 1.05%, respectively.

On to `C[C@H]1[C@@H](OC(=O)CCC(=O)O)O[C@@H]2O[C@@]3(C)CC[C@H]4[C@H](C)CC[C@@H]1[C@@]24OO3`, for which the Inhibition with Klebsiella pneumoniae was 13.77%; with Candida albicans, 26.5%; in the experiment with Cryptococcus neoformans, -1.11%.

In the case of `Nc1nc(N)nc(-c2cc(Cl)ccc2Cl)n1.O=C(O)/C=C\C(=O)O` [IRSOGLADINE MALEATE], the Inhibition in the experiment with Klebsiella pneumoniae was 5.85%; in the experiment with Candida albicans, 2.42%; in the experiment with Cryptococcus neoformans, -1.72%.

As to `Cn1ccnc1S` [METHIMAZOLE], the results for the Inhibition in the experiment on Klebsiella pneumoniae, with Candida albicans and in the experiment with Cryptococcus neoformans were 12.71%, 5.56% and 0.77%, respectively.

As to `CCCN(CCC)S(=O)(=O)c1ccc(C(=O)O)cc1` [PROBENECID], the Inhibition in the experiment on Klebsiella pneumoniae is recorded as 16.52%; in the experiment with Cryptococcus neoformans it was -7.72%.

In the case of `CC(=O)CCCCn1cnc2c1c(=O)n(C)c(=O)n2C` [LOMIFYLLINE], the Inhibition in the experiment with Klebsiella pneumoniae is 10.43%; in the experiment on Candida albicans, 2.63%; in the experiment on Cryptococcus neoformans it was -0.96%.

Take `CCc1c(C)[nH]c2c1C(=O)C(CN1CCOCC1)CC2.Cl` (centres undefined) [MOLINDONE HYDROCHLORIDE]: the Inhibition in the experiment with Klebsiella pneumoniae was -0.12%; with Candida albicans it was 3.99%; in the experiment on Cryptococcus neoformans, 6.64%.

In the case of `NNCCc1ccccc1.O=S(=O)(O)O` [PHENELZINE SULFATE], the Inhibition is 6.23% in the experiment with Klebsiella pneumoniae, 4.34% in the experiment with Candida albicans and -10.12% with Cryptococcus neoformans.

In the case of `CC12CCC(=O)C=C1CCC1C2CCC2(C)C1CCC2(O)C(=O)CO` (centres undefined), the figures for the Inhibition with Klebsiella pneumoniae, with Candida albicans and in the experiment with Cryptococcus neoformans were 8.14%, 3.12% and -0.13%, respectively.

In the case of `CN(C)CCCN1c2ccccc2Sc2ccc(Cl)cc21.Cl` [CHLORPROMAZINE HYDROCHLORIDE], the Inhibition in the experiment with Klebsiella pneumoniae was found to be 12.47%; with Candida albicans, 0.59%; in the experiment with Cryptococcus neoformans, 2.71%.

Turning to `CC(Cc1ccccc1)(NC(=O)CN)c1ccccc1.Cl` (centres undefined) [REMACEMIDE HYDROCHLORIDE], the Inhibition with Klebsiella pneumoniae was 8.63%; in the experiment with Candida albicans, 4.18%; in the experiment with Cryptococcus neoformans it was -7.79%.

As to `CC(=O)Nc1nnc(S(N)(=O)=O)s1` [ACETAZOLAMIDE], the values for the Inhibition in the experiment with Klebsiella pneumoniae, in the experiment with Candida albicans and in the experiment on Cryptococcus neoformans were 10.3%, 4.56% and -2.97%, respectively.

For `COc1ccc2[nH]c([S+]([O-])Cc3ncc(C)c(OC)c3C)nc2c1` (centres undefined) [OMEPRAZOLE], the Inhibition is 7.63% with Klebsiella pneumoniae, 27% in the experiment with Candida albicans and -26.65% in the experiment with Cryptococcus neoformans.

Consider `OC[C@H]1O[C@@H](Oc2cc(O)cc(/C=C/c3ccc(O)cc3)c2)[C@H](O)[C@@H](O)[C@@H]1O` [PICEID], for which the Inhibition is 6.92% in the experiment on Klebsiella pneumoniae, 3.19% in the experiment with Candida albicans and -0.2% in the experiment on Cryptococcus neoformans.

Take `COc1cc2c(cc1OC)C(=O)C(CC1CCN(Cc3ccccc3)CC1)C2.Cl` (centres undefined) [DONEPEZIL HYDROCHLORIDE]: the Inhibition was 5.21% with Klebsiella pneumoniae, 3.08% with Candida albicans and -7.79% in the experiment with Cryptococcus neoformans.

Regarding `O=C(O)CCc1nc(-c2ccccc2)c(-c2ccccc2)o1` [OXAPROZIN], the Inhibition was 16.28% with Klebsiella pneumoniae, 18.9% with Candida albicans and -4.51% with Cryptococcus neoformans.

Turning to `CC(C)c1nc(CN(C)C(=O)N[C@H](C(=O)N[C@@H](Cc2ccccc2)C[C@H](O)[C@H](Cc2ccccc2)NC(=O)OCc2cncs2)C(C)C)cs1` [RITONAVIR], the Inhibition was 14.84% with Klebsiella pneumoniae, 1.82% in the experiment on Candida albicans and -5.87% with Cryptococcus neoformans.

On to `C#C[C@]1(O)CC[C@H]2[C@@H]3CCc4cc(O)ccc4[C@H]3CC[C@@]21C` [ETHINYL ESTRADIOL], for which the Inhibition in the experiment with Klebsiella pneumoniae was 16.78%; in the experiment with Candida albicans, 2.87%; in the experiment with Cryptococcus neoformans it was -5.67%.

For `Cc1cnc(C(=O)NCCc2ccc(S(=O)(=O)NC(=O)NC3CCCCC3)cc2)cn1` [GLIPIZIDE], the Inhibition in the experiment with Klebsiella pneumoniae was 8.44%; in the experiment on Candida albicans it was 3.06%; in the experiment with Cryptococcus neoformans, -1.88%.

As for `Cc1ccc(Cl)c(Nc2ccccc2C(=O)[O-])c1Cl.O.[Na+]` [MECLOFENAMATE SODIUM], the Inhibition in the experiment with Klebsiella pneumoniae came to 12.39%; in the experiment with Candida albicans, 8.09%; with Cryptococcus neoformans it was 1.36%.

Regarding `CC1=C(/C=C/C(C)=C/C=C/C(C)=C\C(=O)O)C(C)(C)CCC1` [ISOTRETINOIN], the Inhibition is 9.94% in the experiment on Klebsiella pneumoniae, 1.42% in the experiment on Candida albicans and -2.4% with Cryptococcus neoformans.

Turning to `Nc1ccc(O)c(C(=O)O)c1` [MESALAMINE], the Inhibition with Candida albicans came out at 1.32%; in the experiment on Cryptococcus neoformans it was 3.98%.

Take `COc1ccccc1OCC(O)CN1CCN(CC(=O)Nc2c(C)cccc2C)CC1.Cl.Cl` (centres undefined) [RANOLAZINE HYDROCHLORIDE]: the Inhibition in the experiment with Klebsiella pneumoniae was 1.09%; in the experiment on Candida albicans it was 1.45%; in the experiment with Cryptococcus neoformans, -5.35%.

For the molecule `CC(=O)[C@H]1CC[C@H]2[C@@H]3C[C@H](C)C4=CC(=O)CC[C@]4(C)[C@H]3[C@@H](O)C[C@]12C` [MEDRYSONE], the figures for the Inhibition in the experiment with Klebsiella pneumoniae, in the experiment with Candida albicans and with Cryptococcus neoformans were 12.23%, 1.89% and -4.18%, respectively.

For `O=C1CCc2ccc(OCCCCN3CCN(c4cccc(Cl)c4Cl)CC3)cc2N1` [ARIPIPRAZOLE], the Inhibition is 2.6% with Klebsiella pneumoniae, -0.97% in the experiment on Candida albicans and 6.93% in the experiment on Cryptococcus neoformans.

For the molecule `CCOc1cc(CC(=O)N[C@@H](CC(C)C)c2ccccc2N2CCCCC2)ccc1C(=O)O` [REPAGLINIDE], the Inhibition with Klebsiella pneumoniae was 3.14%; in the experiment on Candida albicans it was 4.01%; in the experiment on Cryptococcus neoformans, -6.91%.

On to `CC(C)(C(=O)c1cccnc1)c1cccnc1` [METYRAPONE], for which the results for the Inhibition in the experiment on Klebsiella pneumoniae, in the experiment on Candida albicans and in the experiment on Cryptococcus neoformans were 19.17%, 2.49% and -9.27%, respectively.

As to `CC(C)(C#N)c1cc(Cn2cncn2)cc(C(C)(C)C#N)c1` [ANASTROZOLE], the Inhibition in the experiment with Klebsiella pneumoniae was -11.78%; with Candida albicans, 1.23%; in the experiment with Cryptococcus neoformans, -3.6%.
